# Shown are actives, neighbours in structure and some others; about 0.74% of the full set was active somewhere.
# Rv3671c protease: Rv3671c serine protease inhibitors, primary screen, biochemical, fluorescence polarization, M. tuberculosis H37Rv. P9WHR9. inhibition, % at 5.96 µM. 0.048% of 320,000 active. AID 2606, 2010; in the data active = inhibition above about 38%;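 also: extracellular domain of Rv3671c used as enzyme; 0% = enzyme with DMSO and 100% = no enzyme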
# Mtb UGM inh: M. tuberculosis UGM enzyme inhibitors, primary screen, biochemical, fluorescence polarization, single point; 0.06% of 320,000 active; inhibition, % at 10 µM; purified UGM, fluorescence polarization probe displacement; in the data active = inhibition above about 10%, passing the limit was not always enough
# Target sequence (P9WIQ1 whole entry, looked up): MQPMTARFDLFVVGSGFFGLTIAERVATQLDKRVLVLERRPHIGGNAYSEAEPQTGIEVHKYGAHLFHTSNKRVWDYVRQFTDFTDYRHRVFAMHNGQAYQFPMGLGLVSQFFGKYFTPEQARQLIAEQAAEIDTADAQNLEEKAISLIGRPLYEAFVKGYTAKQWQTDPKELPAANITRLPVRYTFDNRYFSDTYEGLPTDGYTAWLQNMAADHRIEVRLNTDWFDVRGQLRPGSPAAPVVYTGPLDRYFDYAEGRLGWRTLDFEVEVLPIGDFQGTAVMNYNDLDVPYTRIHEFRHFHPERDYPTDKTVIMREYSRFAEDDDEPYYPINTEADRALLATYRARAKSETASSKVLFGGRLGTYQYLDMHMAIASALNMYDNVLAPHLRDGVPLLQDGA
# MazF activator: activators of E. coli MazEF toxin-antitoxin RNase, primary screen, biochemical, fluorescence, uHTS; FAM/BHQ RNA-DNA oligo cleavage fluorescence, 5 h; 0.32% of 350,000 active; activation, % at 20 µM; Endoribonuclease toxin MazF (Escherichia coli (strain K12)), P0AE70; in the data active = activation above about 50%
# Mtb betalactam: beta-lactam sensitization of Mtb H37Rv, H37Rv; 0.27% of 330,000 active; inhibition, % at 25 µM; M. tuberculosis H37Rv growth with meropenem, percent inhibition; AID 434955, 2010; call rule not given here;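 also: growth measured after seven days incubation then overnight dye step; 0% = bacteria only wells and 100% = bacteria with antibiotic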
# Vc quorum ag: inducers of Vibrio cholerae quorum light production without autoinducers, primary screen, BH1578 luxS cqsA deficient, single point; AID 588436, 2011; 0.16% of 350,000 active; activation, % at 18.7 µM; V. cholerae BH1578 lux reporter, luminescence, 6 h; in the data active = activation mostly above about 9.7%, no sharp cut-off
# FadD28 FP inh: inhibitors of FadD28 bisubstrate probe binding, primary screen, biochemical, fluorescence polarization, single point; 0.22% of 360,000 active; AID 588549, 2011; inhibition, % at 12.5 µM; in the data active = inhibition above about 8.5%, passing the limit was not always enough
# An asterisk follows results filed as active; i = inactive; ? = inconclusive; · = no result given; + = active, no number; ! = repeats disagree.
SMILES,Rv3671c protease,Mtb UGM inh,MazF activator,Mtb betalactam,Vc quorum ag,FadD28 FP inh
C=C(C)C(=O)N1CCN(C(=O)C(=C)C)c2ccccc21,·,·,1,·,2,0
CCOC(=O)CNc1ccc2c(c1)OCO2,6,12*,13,-3,3,0
O=C(COC(=O)c1ccc2c(c1)OCCO2)Nc1cc(Cl)ccc1Cl,-40,0,53*,6,·,-1
Cc1cccc(OC(C)C(=O)N2CCCN(C)CC2)c1C (stereo not given),8,0,-4,4,1,-2
O=C(O)COc1ccccc1C=NNc1ccc([N+](=O)[O-])cc1S(=O)(=O)Nc1ccc(Cl)cc1,-21,3,-15,2,i,16*
C/C(=N\Nc1ccc(C(=O)O)cc1)c1ccc2c(c1)Nc1ccccc1S2,5,2,-7,69,i,20*
O=C(Nc1ccccc1Oc1ccccc1)[C@@H]1O[C@H](CO)[C@H](O)[C@H](O)[C@H]1O,·,·,·,·,0,-5
CCOc1ccccc1C(=O)Nc1cc(Cl)ccc1O,-13,1,68*,22,1,-4
Nc1nc(=O)n(C2CCCCO2)cc1Br (stereo not given),·,·,10,·,i,-3
O=C1C=CN2CCCCC2CC1 (stereo not given),-2,1,-11,-9,-1,-1
O=C(COC(=O)CN1C(=O)NC2(CCCC2)C1=O)NCc1ccc(Cl)cc1Cl,-1,11*,5,-8,·,-3
O=C(NCc1ccco1)c1sc(=S)n2c1[nH]c(=O)c1ccccc12,3,-1,0,-3,-1,?
Cc1cc(NC(=S)N(Cc2ccc(Cl)cc2)Cc2ccc(C(=O)O)cc2)ccc1Cl,-9,2,7,4,i,2
COC(=O)Cn1c(C(F)(F)F)nc2ccccc21,6,0,11,6,0,-1
CN(CCC#N)C(=O)COC(=O)C1c2ccccc2Oc2ccccc21,0,-1,11,0,0,1
Cc1cc2nc(-c3ccc(Cl)cc3)c(CC(C)(C)C)n2c(C)c1Br,·,·,·,·,·,-1
Cc1c(N2C(=O)c3ccccc3C2=O)c(=O)n(-c2ccccc2)n1C,11,-3,-2,-14,17*,-1
Cc1cccc2cc3c(N)c(C#N)sc3nc12,-7,1,92*,1,0,-2
CCOC(=O)C1Oc2ccccc2C(C(=O)OC)=C1C(=O)OC (stereo not given),·,·,1,·,-1,1
CCOC(=O)CNC(=O)COc1coc(CN2CCN(Cc3ccccc3)CC2)cc1=O,7,3,12,3,0,1
Cc1c(Cl)cccc1NS(=O)(=O)c1ccc2c(c1)C1C=CCC1C(c1ccc(C(=O)O)cc1)N2 (stereo not given),10,3,-6,1,0,28*
N#C/C(=C\c1ccc(O)c(O)c1)C(=O)c1ccc(O)c(O)c1,2,1,-51,9,-6,5
O=C(Nc1nccs1)c1ccc(-c2ccc(Cl)cc2)o1,-15,0,4,99,0,1
COc1ccc(OC)c(N2C(=O)NC(=O)/C(=C\c3ccc([N+](=O)[O-])s3)C2=O)c1,-1,2,-15,100,0,23*
CC1(C(=O)NS(=O)(=O)c2cccc(C#N)c2)CCN1C(=O)c1cccc2ccccc12 (stereo not given),·,·,·,·,-1,-1
CCCNC(=O)/C(C#N)=C1\N=C(NC(=O)c2ccco2)c2ccccc21,-5,0,90*,9,i,0
O=C(CCc1ccc(O)c(O)c1)N/N=C/c1ccc2c(c1)OCO2,4,5,3,6,2,·
Cc1cc(N2CCN(C)CC2)ccc1NC(=O)c1cccc(S(=O)(=O)N2CCc3ccccc3C2)c1,8,-3,50*,99,i,-3
O=C(O)c1ccc(N/N=C/c2ccc(-c3cccc(Cl)c3)o2)cc1,2,1,-10,35,0,9.9*

# Bioassay records as filed in PubChem.
